In all, about 16,000 compounds went through this assay and about 250 (1.6%) were called active.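 Rule for the calls: active = inhibition above the average over every tested compound plus 3 SD (cut at about 40% in these data); inactive = the rest.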 The entries come from a sample that favours actives as a whole.
system: Hepatitis C virus NS3 helicase; experiment: compounds blocking NS3h DNA binding – biochemical, fluorescence polarization, ChemBridge library, primary screen (AID 687043); conditions: NS3h Cy5-dT15 DNA binding, at 100 µM, hits give high values

inhibition, inactive:
O=c1oc(-c2ccco2)nc2ccc(Cl)cc12 -3.4%
COc1ccc(Nc2nc(-c3ccccc3)c3cc(C)ccc3n2)cc1 6.7%
N#Cc1c(SCC(=O)c2ccc(Cl)cc2)nc2c(c1-c1ccco1)CCCC2 -2.3%
CCN(CC)c1ccc(/C=C2\C(=O)NC(=O)N(C)C2=O)cc1 27.7%
COc1ccc(C2CC(=O)C3=C(C2)Nc2ccccc2NC3c2cccc(Cl)c2)cc1 (stereo not given) 9.2%
Cc1ccc(S(=O)(=O)Nc2cc(-c3ccc(F)cc3)[nH]n2)cc1 -6.5%
CC(=O)n1nc(C)c2c(-c3ccccc3)c3cc(Br)ccc3nc21 0.3%
CC(C)Oc1ccc(/C=C(/NC(=O)c2ccccc2)C(=O)Nc2ccccc2)cc1 14.7%
Cc1ccc(N2NC(=O)/C(=C/c3ccc4c(c3)OCO4)C2=O)cc1Cl 5.8%
Cc1ccc(N2C(=O)NC(=O)/C(=C\c3ccc(I)cc3)C2=O)cc1 12.1%
Cc1ccc(NC(=O)c2ccc3c(c2)OCCO3)c([N+](=O)[O-])c1 20.8%
OCCNC1CCCc2c1[nH]c1ccc(-c3ccccc3)cc21 (stereo not given) 2.8%
O=c1oc2ccc3ccccc3c2cc1-c1ccc(I)cc1 4.2%
Cc1ccc(N2C(=O)/C(=C/c3ccc(Oc4ccc([N+](=O)[O-])cn4)cc3)C(=O)NC2=S)cc1 25.1%
CCc1c(C)nc2cc(-c3cccs3)[nH]n2c1=O -7.2%
O=C1c2ccc(C(c3ccc4c(c3)C(=O)N(c3ccccc3)C4=O)(C(F)(F)F)C(F)(F)F)cc2C(=O)N1c1ccccc1 8.7%
Cc1cc(/C=C2\C(=O)NC(=O)N(c3ccc4c(c3)OCO4)C2=O)c(C)n1-c1ccc(F)cc1 14.5%
CSc1ccc(C(C2=C(O)CC(C)(C)CC2=O)C2C(=O)CC(C)(C)CC2=O)cc1 (stereo not given) 5.7%
O=C(O)CC1S/C(=N\N=C2/C(=O)Nc3ccccc32)N(c2ccc(O)cc2)C1=O (stereo not given) 1.8%
Cc1nnc(Nc2ccc3c(c2)nc(C)n3Cc2ccccc2)c2ccccc12 2.2%
CC(C)(C)C(=O)Nc1ccc(C(=O)Nc2ccc(O)cc2C(=O)O)cc1 -2.6%
COc1ccc(CCNC(=O)C(=O)Nc2ccccc2C)cc1OC 15.5%
COc1ccc(-c2nc3sc(-c4ccc(OC)cc4)nc3s2)cc1 6%
CCOc1ccccc1NC(=O)CN(c1ccc(OC)cc1)S(=O)(=O)c1ccc(C)cc1 13.8%
COc1ccc(Cl)cc1NC(=O)Cn1nc([N+](=O)[O-])cc1C 11.3%
COc1cc(/C=C2/C(=O)N(c3ccccc3)N=C2C)ccc1OC(=O)c1cccs1 11.4%
COc1ccc2c(Cl)c(C(=O)NCc3ccc4c(c3)OCO4)sc2c1 17%
Cc1cc(NC(=O)c2ccc(-c3cccc([N+](=O)[O-])c3)o2)ccc1NC(=O)c1ccco1 14.7%
CCCCCCN1C(=O)C(O)=C(C(C)=O)C1c1ccc(Br)cc1 (stereo not given) -0.7%
O=C(NC(Cc1ccc(O)cc1)C(=O)O)/C(=C/c1ccccc1)NC(=O)c1ccccc1 (stereo not given) -11.5%
